From PubChem BioAssay (NCATS)
Results filed as inconclusive are left out. Calls of active or inactive are those of the source. Calls follow the shape of the dose curve; as a rule, active = well fitted inhibition curve with a large enough effect; inconclusive = small, poorly fitted or top-dose-only effect; inactive = flat fitted curve, though single readings scatter.

tested on: CP201; experiment: qHTS profiling for inhibitors of Plasmodium falciparum proliferation (AID 504749);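 also: 0% = DMSO vehicle and full inhibition = artemisinin control; nearly all actives have a fitted effect of over 60% in size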; details: P. falciparum in erythrocytes, SYBR Green DNA, 72 h; series mostly up to 28.7 µM; activity, negative = inhibition: at the top concentration
Method in brief: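 SYBR Green fluorescence (ex 485 nm, em 535 nm) reports parasite DNA after 72 h compound exposure of infected red cells at 0.3% parasitemia, 2.5% hematocrit; signal normalized to 0.29 uM artemisinin and vehicle wells.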

| SMILES | activity, negative = inhibition |
| --- | --- |
| O=C(O)Cc1ccc(CCNS(=O)(=O)c2ccc(Cl)cc2)cc1 | 3.4% (inactive) |
| NS(=O)(=O)c1ccc(NC(=O)CCC(=O)O)cc1 | 5.72% (inactive) |
| C=CCSCC1Nc2cc(Cl)c(S(N)(=O)=O)cc2S(=O)(=O)N1 (centres undefined) | -6.36% (inactive) |
| Cc1cccc(C)c1NC(=O)CC12CCCN1CCC2 | -4.19% (inactive) |
| CC(=O)Nc1cccc(O)c1 | 4.34% (inactive) |
| CNCc1ccccc1 | -7.23% (inactive) |
| COc1ccc(C(=O)NCc2ccc(OCCN(C)C)cc2)cc1OC | 0.229% (inactive) |
| C=CCNC(N)=S | -2.94% (inactive) |
| NS(=O)(=O)c1cc(-c2nn[nH]n2)c(NCc2cccs2)cc1Cl | -1.42% (inactive) |
| CCOc1ccc(C(=O)OCCN(CC)CC)cc1 | -5.66% (inactive) |
| Cc1c(N(C)C)c(=O)n(-c2ccccc2)n1C | -6.41% (inactive) |
| CCc1cccc(CC)c1NC(=O)CN(CC(=O)O)CC(=O)O | 0.411% [at 12.8 µM] (inactive) |
| COC(=O)c1cccnc1 | -1.96% (inactive) |
| Cc1ccc(S(=O)(=O)NC(=O)NC2CCCCCCC2)cc1 | 2.21% (inactive) |
| CCCCCCCCCCCCCCCCC(C(=O)O)C(O)(CC(=O)O)C(=O)O (centres undefined) | 1.88% (inactive) |
| Cn1c(=O)c2c(ncn2CCO)n(C)c1=O | 5.31% (inactive) |
| CCCC(O)C(CC)CO (centres undefined) | -8.38% (inactive) |
| CCCCCC(N)=O | -5.06% (inactive) |
| O=C(O)c1ccc[n+]([O-])c1 | 0.446% (inactive) |
| CC(CSC(=O)c1ccccc1)C(=O)N1C[C@@H](Sc2ccccc2)C[C@H]1C(=O)O (some centres undefined) | 2.96% (inactive) |
| CCOc1cc(NC(C)=O)ccc1C(=O)OC | -0.925% (inactive) |
| C[C@@H](N)C(=O)O | -1.87% (inactive) |
| NS(=O)(=O)c1cc2c(cc1C(F)(F)F)NCNS2(=O)=O | 0.814% [at 12.8 µM] (inactive) |
| NC(=O)NS(=O)(=O)c1ccc(N)cc1 | 0.722% (inactive) |
